# According to the supplement of paper PMC8728848:
# Only a selection was taken, and the strongest signals are over-represented in it overall.
# Tests used:
# Assay in all cases: glycan array binding signal (z-score within array); higher = stronger binding
# Conditions in all cases: glycan notation: IUPAC condensed, linker removed; mutation: R201A
# [1] = target: Fuc(a1-2)Gal
# How it was run: (§1)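 The binding signal is a Z-score computed within each array. Data were drawn from 3228 arrays in the Consortium for Functional Glycomics database, restricted to those with a known protein sequence. Scores were averaged over arrays of the same protein sequence at different concentrations or buffers, and over linkers, and negative values can be taken as non-binding.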
# [2] = target: Fuc(a1-2)Gal(b1-3)GalNAc(b1-3)Gal(a1-4)Gal(b1-4)Glc
# How it was run: as §1
# [3] = target: Fuc(a1-2)Gal(b1-3)GalNAc(b1-4)[Neu5Ac(a2-3)]Gal(b1-4)Glc
# How it was run: as §1
# [4] = target: Fuc(a1-2)Gal(b1-4)Glc
# How it was run: as §1
# [5] = target: Fuc(a1-2)[Gal(a1-3)]Gal(b1-3)GlcNAc
# How it was run: as §1
# [6] = target: Fuc(a1-2)[Gal(a1-3)]Gal(b1-4)GlcNAc(b1-2)Man(a1-3)[Fuc(a1-2)[Gal(a1-3)]Gal(b1-4)GlcNAc(b1-2)Man(a1-6)]Man(b1-4)GlcNAc(b1-4)GlcNAc
# How it was run: as §1
# [7] = target: Fuc(a1-2)[Gal(a1-3)]Gal(b1-4)GlcNAc(b1-3)[Fuc(a1-2)[Gal(a1-3)]Gal(b1-4)GlcNAc(b1-6)]GalNAc
# How it was run: as §1
# [8] = target: Fuc(a1-2)[Gal(a1-3)]Gal(b1-4)GlcNAc(b1-6)GalNAc
# How it was run: as §1
# [9] = target: Fuc(a1-2)[GalNAc(a1-3)]Gal(b1-4)GlcNAc(b1-2)Man(a1-3)[Fuc(a1-2)[GalNAc(a1-3)]Gal(b1-4)GlcNAc(b1-2)Man(a1-6)]Man(b1-4)GlcNAc(b1-4)[Fuc(a1-6)]GlcNAc
# How it was run: as §1
# [10] = target: Fuc(a1-2)[GalNAc(a1-3)]Gal(b1-4)GlcNAc(b1-3)Gal(b1-4)GlcNAc(b1-3)Gal(b1-4)GlcNAc
# How it was run: as §1
# [11] = target: Fuc(a1-3)[Gal(b1-4)]GlcNAc(b1-2)Man(a1-3)[Fuc(a1-3)[Gal(b1-4)]GlcNAc(b1-2)Man(a1-6)]Man(b1-4)GlcNAc(b1-4)[Fuc(a1-6)]GlcNAc
# How it was run: as §1
# [12] = target: Fuc(a1-3)[Gal3S(b1-4)]GlcNAc
# How it was run: as §1
# [13] = target: Fuc(a1-4)GlcNAc
# How it was run: as §1
# [14] = target: Gal(a1-3)Gal(b1-4)GlcNAc
# How it was run: as §1
# [15] = target: Gal(a1-3)Gal(b1-4)[Fuc(a1-3)]GlcNAc(b1-2)Man(a1-3)[Gal(a1-3)Gal(b1-4)[Fuc(a1-3)]GlcNAc(b1-2)Man(a1-6)]Man(b1-4)GlcNAc(b1-4)GlcNAc
# How it was run: as §1
# [16] = target: Gal(a1-4)Gal(b1-4)GlcNAc(b1-3)Gal(b1-4)Glc
# How it was run: as §1
# [17] = target: Gal(b1-3)GlcNAc(b1-2)Man(a1-3)[Gal(b1-3)GlcNAc(b1-2)Man(a1-6)]Man(b1-4)GlcNAc(b1-4)[Fuc(a1-6)]GlcNAc
# How it was run: as §1
# [18] = target: Gal(b1-3)GlcNAc(b1-2)Man(a1-3)[GlcNAc(b1-4)][Gal(b1-3)GlcNAc(b1-2)Man(a1-6)]Man(b1-4)GlcNAc(b1-4)GlcNAc
# How it was run: as §1
# [19] = target: Gal(b1-4)GlcNAc(b1-3)Gal(b1-3)GalNAc
# How it was run: as §1
# [20] = target: Gal(b1-4)GlcNAc(b1-3)Gal(b1-4)Glc
# How it was run: as §1
# [21] = target: Gal(b1-4)GlcNAc(b1-3)Gal(b1-4)GlcNAc(b1-3)Gal(b1-4)GlcNAc(b1-3)Gal(b1-4)GlcNAc(b1-3)Gal(b1-4)GlcNAc(b1-2)Man(a1-3)[Gal(b1-4)GlcNAc(b1-3)Gal(b1-4)GlcNAc(b1-3)Gal(b1-4)GlcNAc(b1-3)Gal(b1-4)GlcNAc(b1-3)Gal(b1-4)GlcNAc(b1-2)Man(a1-6)]Man(b1-4)GlcNAc(b1-4)GlcNAc
# How it was run: as §1
# [22] = target: Gal(b1-4)GlcNAc(b1-3)Gal(b1-4)GlcNAc(b1-3)Gal(b1-4)GlcNAc(b1-3)Gal(b1-4)GlcNAc(b1-3)Gal(b1-4)GlcNAc(b1-3)Gal(b1-4)GlcNAc(b1-2)Man(a1-3)[Gal(b1-4)GlcNAc(b1-3)Gal(b1-4)GlcNAc(b1-3)Gal(b1-4)GlcNAc(b1-3)Gal(b1-4)GlcNAc(b1-3)Gal(b1-4)GlcNAc(b1-3)Gal(b1-4)GlcNAc(b1-2)Man(a1-6)]Man(b1-4)GlcNAc(b1-4)GlcNAc
# How it was run: as §1
# [23] = target: Gal3S6S(b1-4)GlcNAc6S
# How it was run: as §1
# [24] = target: Gal6P(b1-4)GlcNAc
# How it was run: as §1
# [25] = target: GalNAc(a1-3)Gal
# How it was run: as §1
# [26] = target: GalNAc(b1-3)Gal(a1-4)Gal(b1-4)GlcNAc
# How it was run: as §1
# [27] = target: GalNAc3S(b1-4)GlcNAc
# How it was run: as §1
# [28] = target: Glc(a1-6)Glc(a1-6)Glc(a1-6)Glc
# How it was run: as §1
# [29] = target: Glc(b1-4)Glc
# How it was run: as §1
# [30] = target: GlcA(b1-3)GlcNAc
# How it was run: as §1
# [31] = target: GlcNAc(b1-2)Man(a1-3)[GlcNAc(b1-2)Man(a1-6)]Man(b1-4)GlcNAc(b1-4)[Fuc(a1-6)]GlcNAc
# How it was run: as §1
# [32] = target: GlcNAc(b1-3)Fuc
# How it was run: as §1
# [33] = target: GlcNAc(b1-3)Gal
# How it was run: as §1
# [34] = target: GlcNAc(b1-3)Gal(b1-4)GlcNAc
# How it was run: as §1
# [35] = target: GlcNAc(b1-3)Gal(b1-4)GlcNAc(b1-2)Man(a1-3)[GlcNAc(b1-3)Gal(b1-4)GlcNAc(b1-2)Man(a1-6)]Man(b1-4)GlcNAc(b1-4)[Fuc(a1-6)]GlcNAc
# How it was run: as §1
# [36] = target: GlcNAc(b1-4)Gal(b1-4)GlcNAc
# How it was run: as §1
# [37] = target: GlcNAc(b1-4)GlcNAc
# How it was run: as §1
# [38] = target: GlcNAc(b1-4)GlcNAc(b1-4)GlcNAc
# How it was run: as §1
# [39] = target: GlcNAc(b1-6)GalNAc
# How it was run: as §1
# [40] = target: GlcNAc6S(b1-3)Gal(b1-4)GlcNAc
# How it was run: as §1
# [41] = target: Kdn(a2-3)Gal(b1-4)[Fuc(a1-3)]GlcNAc
# How it was run: as §1
# [42] = target: Man(a1-2)Man(a1-3)Man
# How it was run: as §1
# [43] = target: Neu5Ac(a2-3)Gal(b1-3)GalNAc(b1-4)[Neu5Ac(a2-3)]Gal(b1-4)Glc
# How it was run: as §1
# [44] = target: Neu5Ac(a2-3)Gal(b1-3)GlcNAc(b1-2)[Neu5Ac(a2-3)Gal(b1-3)GlcNAc(b1-4)]Man(a1-6)[Neu5Ac(a2-3)Gal(b1-3)GlcNAc(b1-2)Man(a1-3)]Man(b1-4)GlcNAc(b1-4)GlcNAc
# How it was run: as §1
# [45] = target: Neu5Ac(a2-3)Gal(b1-3)GlcNAc6S
# How it was run: as §1
# [46] = target: Neu5Ac(a2-3)Gal(b1-4)Glc
# How it was run: as §1
# [47] = target: Neu5Ac(a2-3)Gal(b1-4)GlcNAc(b1-2)Man(a1-3)[Neu5Ac(a2-6)Gal(b1-4)GlcNAc(b1-2)Man(a1-6)]Man(b1-4)GlcNAc(b1-4)GlcNAc
# How it was run: as §1
# [48] = target: Neu5Ac(a2-3)Gal(b1-4)GlcNAc(b1-3)Gal(b1-4)GlcNAc
# How it was run: as §1
# [49] = target: Neu5Ac(a2-3)Gal(b1-4)[Fuc(a1-3)]GlcNAc(b1-3)Gal(b1-4)GlcNAc
# How it was run: as §1
# [50] = target: Neu5Ac(a2-6)Gal(b1-4)GlcNAc(b1-2)Man(a1-6)Man(b1-4)GlcNAc(b1-4)GlcNAc
# How it was run: as §1
# [51] = target: Neu5Ac(a2-6)Gal(b1-4)GlcNAc(b1-3)Gal(b1-4)GlcNAc(b1-3)GalNAc
# How it was run: as §1
# [52] = target: Neu5Ac(a2-6)Gal(b1-4)GlcNAc(b1-6)[Gal(b1-3)GlcNAc(b1-3)]Gal(b1-4)Glc
# How it was run: as §1
binder,measurement,setting,value
OS9 (Arabidopsis thaliana) (protein) MRGSHHHHHHGMASMTGGQQMGRDLYDDDDKSRLQIFPAHLVGTFSRNNREPKYKIEFLPEDSPFHPGDNLESMVMLDKHGNRFLCYLPKEEKATSGWTSSQQNISTVMMETQQLVKLKTPDELLQPLSEKCLFRQEGWWSYEFCHQKYVRQLHVEDENKIVQEFFLGTFDPEATAAFNQTVSDASTDASQRYHSHVYTNGTTCDLTGSPAEVEVRFVCAETRAMVTSITELSTCKYALTVQCPTLCKHPLFQLEKPVSHTIHCNAIPVEEDATRNKEEQAVDESPKMIADS,glycan array binding signal (z-score),[1],0.581
same,glycan array binding signal (z-score),[2],-0.131
same,glycan array binding signal (z-score),[3],-0.246
same,glycan array binding signal (z-score),[4],-0.732
same,glycan array binding signal (z-score),[5],-0.124
same,glycan array binding signal (z-score),[6],-0.237
same,glycan array binding signal (z-score),[7],1.25
same,glycan array binding signal (z-score),[8],-0.223
same,glycan array binding signal (z-score),[9],-0.739
same,glycan array binding signal (z-score),[10],2.49
same,glycan array binding signal (z-score),[11],3.48
same,glycan array binding signal (z-score),[12],0.043
same,glycan array binding signal (z-score),[13],2.18
same,glycan array binding signal (z-score),[14],-0.929
same,glycan array binding signal (z-score),[15],0.205
same,glycan array binding signal (z-score),[16],-0.456
same,glycan array binding signal (z-score),[17],-0.307
same,glycan array binding signal (z-score),[18],-0.686
same,glycan array binding signal (z-score),[19],-0.513
same,glycan array binding signal (z-score),[20],-0.35
same,glycan array binding signal (z-score),[21],-0.257
same,glycan array binding signal (z-score),[22],0.133
same,glycan array binding signal (z-score),[23],3.98
same,glycan array binding signal (z-score),[24],-0.208
same,glycan array binding signal (z-score),[25],1.39
same,glycan array binding signal (z-score),[26],2.17
same,glycan array binding signal (z-score),[27],2.29
same,glycan array binding signal (z-score),[28],-1.12
same,glycan array binding signal (z-score),[29],2.1
same,glycan array binding signal (z-score),[30],1.54
same,glycan array binding signal (z-score),[31],0.257
same,glycan array binding signal (z-score),[32],0.403
same,glycan array binding signal (z-score),[33],-0.422
same,glycan array binding signal (z-score),[34],-0.104
same,glycan array binding signal (z-score),[35],2.59
same,glycan array binding signal (z-score),[36],0.805
same,glycan array binding signal (z-score),[37],8.22
same,glycan array binding signal (z-score),[38],0.6
same,glycan array binding signal (z-score),[39],-0.498
same,glycan array binding signal (z-score),[40],-0.224
same,glycan array binding signal (z-score),[41],0.82
same,glycan array binding signal (z-score),[42],0.874
same,glycan array binding signal (z-score),[43],-0.662
same,glycan array binding signal (z-score),[44],-1.14
same,glycan array binding signal (z-score),[45],-0.775
same,glycan array binding signal (z-score),[46],2.08
same,glycan array binding signal (z-score),[47],-0.425
same,glycan array binding signal (z-score),[48],0.1
same,glycan array binding signal (z-score),[49],1.98
same,glycan array binding signal (z-score),[50],-0.225
same,glycan array binding signal (z-score),[51],0.709
same,glycan array binding signal (z-score),[52],-0.933
